Tests used:
Experiment in all cases: PBM binding z-score (relative to random genomic background probes); higher = stronger binding; sequences stand for … in GC…GCGATTGACAGCGTAGAATGAAGG
[1] = test system: FXR:RXRa (NR concentration 270 nM, RXRa partner concentration 90 nM)
How it was run: (§1)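 Each nuclear receptor dimer, without ligand, was incubated for 1 h on custom Agilent 4×180K protein-binding microarrays. Binding was detected with antibodies against each partner (one per run), and scanned fluorescence was regression-normalized. The binding z-scores are referenced to random human genomic background probes.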

[2] = test system: LXRa:RXRa (NR concentration 270 nM, RXRa partner concentration 90 nM)
How it was run: as §1

[3] = test system: LXRa homodimer (NR concentration 270 nM)
How it was run: as §1

[4] = test system: LXRb:RXRa (NR concentration 270 nM, RXRa partner concentration 90 nM)
How it was run: as §1

[5] = test system: LXRb homodimer (NR concentration 270 nM)
How it was run: as §1

[6] = test system: PPARa:RXRa (NR concentration 270 nM, RXRa partner concentration 90 nM)
How it was run: as §1

[7] = test system: PPARg:RXRa (NR concentration 180 nM, RXRa partner concentration 90 nM)
How it was run: as §1

[8] = test system: PPARg:RXRa 270nM:90nM, anti-RXR (NR concentration 270 nM, RXRa partner concentration 90 nM)
How it was run: as §1

[9] = test system: PPARg:RXRa 30nM:10nM, anti-RXR (NR concentration 30 nM, RXRa partner concentration 10 nM)
How it was run: as §1

[10] = test system: PPARg:RXRa 90nM:30nM, anti-RXR (NR concentration 90 nM, RXRa partner concentration 30 nM)
How it was run: as §1

Sequence | PBM binding z-score [1] | PBM binding z-score [2] | PBM binding z-score [3] | PBM binding z-score [4] | PBM binding z-score [5] | PBM binding z-score [6] | PBM binding z-score [7] | PBM binding z-score [8] | PBM binding z-score [9] | PBM binding z-score [10]
AGAAGGAGGTTACCAAAGATCAGGGAAACGCTTG | 0.978 | 5.85 | 0.0257 | 2.9 | 0.368 | 2.79 | 1.84 | 2.1 | 0.736 | 1.37
GCTCGCAGGACAAGGTCAGAGCTTTGTCCGTAGA | 1.42 | 1.47 | -0.546 | 1.08 | -1.31 | 2.19 | -0.311 | 0.692 | -0.968 | -0.0202
AGAACGAGGGCACGCAGAGTTGATAGCAGAGTAG | 1.14 | 0.811 | -0.396 | 0.439 | -0.647 | 2.54 | 2.51 | 2.28 | 0.386 | 1.35
CGTCCAAGGTCAATGCTAGGTCAGTAAAAGCATT | 6.68 | 5.2 | 2.38 | 4.32 | 0.868 | 5.23 | 4.37 | 4.46 | 1.9 | 3.08
ATCTCTACGTAAAGATAGTTCAGTGAATGCAAAT | -0.547 | -0.0846 | 0.644 | 0.0178 | 0.419 | -0.229 | 0.493 | 0.104 | 0.0785 | 0.04
CCTGCTAGGTTATGGTCAGCTAATCTACAGTATG | -0.0301 | -0.0994 | -0.554 | -0.211 | -0.277 | -0.0739 | -0.279 | -0.092 | -0.295 | -0.423
GTACCAAGGTGAATAGGTCGTTGCTGAGTAGGCG | 0.799 | 0.799 | -0.43 | 0.493 | -0.623 | 2.23 | 1.21 | 1.71 | -0.00379 | 1.18
CCGATTGGGGCATAAGGTTACCATAAGCCAGCCC | 0.433 | 2.07 | -0.331 | 0.749 | -0.968 | 1.96 | 1.92 | 2.87 | 0.812 | 2.27
CCTATTAGGTGACCATAAGGGCAACCGAAGCTCG | 0.883 | 0.519 | -0.266 | 0.209 | -0.299 | 1.81 | 1.73 | 1.56 | 0.344 | 0.657
CCGACTGGGGCAAAAGTTACCATACTCAGTACGA | -0.402 | -0.339 | -0.126 | -0.0156 | -0.764 | 2.49 | 5.28 | 6.09 | 4.45 | 6.52
AGTCAAAGTTCACTAGGTAACGTAGGATTCAGCT | 5.02 | 4.93 | 3.02 | 2.92 | 0.939 | 4.65 | 7.24 | 6.38 | 3.58 | 5.79
